Laboratory results as given in PubChem BioAssay (NCATS).
Results filed as inconclusive are left out. Activity calls are given as the source filed them. Calls follow the shape of the dose curve; as a rule, active = well fitted curve in the direction sought with a large enough effect; inconclusive = small, poorly fitted or top-dose-only effect, or another doubt; inactive = no such curve, though single readings can be large; an effect the other way counts as inactive or inconclusive.

Legend:
[1] = target: Glutathione peroxidase 1 (Homo sapiens) (UniProt P07203); assay: Primary qHTS Assay for Inhibitors of Recombinant Selenoprotein Glutathione Peroxidase 1 (GPX1) (AID 1845191); also: nearly all actives have a fitted effect of over 65% in size; as to activity, negative = inhibition: % is scaled to controls: 0 for no effect and ±100 for the full control effect
In short: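 10 nM GPX1 + cpd, 30 min RT; start w/ 1 mM GSH, 0.5 mM cumene hydroperoxide, 0.5 mM NADPH, 100 nM GR, 0.01% BSA; buffer 50 mM Tris-HCl pH 7.5, 2 mM EDTA, 150 mM NaCl; Fl 340/450, 0 & 15 min.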

[2] = target: Phospholipid hydroperoxide glutathione peroxidase GPX4 (Homo sapiens) (UniProt P36969); assay: Primary qHTS Assay for Inhibitors of Recombinant Selenoprotein Glutathione Peroxidase 4 (GPX4) (AID 1845192); also: nearly all actives have a fitted effect of over 65% in size; as to activity change, negative = inhibition: series mostly up to about 50 µM; % is scaled to controls: 0 for no effect and ±100 for the full control effect
In short: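 NADPH consumption, followed by fluorescence at 340/450 nm between 0 and 15 min, reports GPX4 activity via coupled glutathione reductase (100 nM). Enzyme 200 nM was pre-exposed to compound 30 min; 0.5 mM cumene hydroperoxide and 1 mM GSH served as substrates.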

[3] = target: Luciferin 4-monooxygenase (Photinus pyralis) (UniProt P08659); assay: Primary firefly luciferase (FLuc) qHTS assay for identification of artifact compounds. (AID 1845220); also: nearly all actives have a fitted effect of over 60% in size;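 as to activity change, negative = inhibition: series mostly up to about 54 µM; plate controls were DMSO vehicle for no effect and no enzyme for full effect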
In short: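 Compounds sat 15 min at room temperature with 10 uM luciferin and 10 uM ATP (pH 7.6 Tris acetate). Firefly luciferase (10 nM final) was then added, and luminescence was read 5 min later. Data normalized to no-enzyme and DMSO controls were Hill-fitted.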

[4] = Primary fluorescence-based thiol-reactive (MSTI) qHTS assay for identification of artifact compounds. (AID 1845221);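 also: series mostly up to about 54 µM; thiol-reactive compounds lower the probe fluorescence signal; nearly all actives have a fitted effect of over 65% in size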
In short: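 First, 4 uM MSTI in 2% DMSO/PBS pH 7.4 was dispensed; next, compounds were added; then plates sat 1 h at room temperature without light. Finally, emission at 598 nm was recorded.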

[5] = test system: Nanoluciferase (engineered Oplophorus gracilirostris luciferase); assay: Primary Nanoluciferase (NLuc) qHTS assay for identification of artifact compounds. (AID 1845222);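 also: series mostly up to about 54 µM; 0% = DMSO and -100% = no enzyme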
In short: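 Luminescence from secreted NLuc (filtered, 1:55-diluted S16 cell medium) read 5 min after Nano-Glo substrate; compounds preincubated 15 min, RT. Hill fits of inhibition normalized to DMSO and no-enzyme.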

[6] = Primary redox qHTS assay for identification of artifact compounds. (AID 1845223);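 also: 0% = DMSO and 100% = reference compound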
In short: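 Amplex Red (25 uM) and HRP (250 mU/mL) in HBSS, with compounds for 15 min, then 250 uM DTT for 30 min, room temperature, dark. Fluorescence 525/598 nm read; normalized to DMSO and 10 uM DA3003; Hill fit.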

Chain of Glutathione peroxidase 1 (Homo sapiens) (P07203 whole entry, looked up): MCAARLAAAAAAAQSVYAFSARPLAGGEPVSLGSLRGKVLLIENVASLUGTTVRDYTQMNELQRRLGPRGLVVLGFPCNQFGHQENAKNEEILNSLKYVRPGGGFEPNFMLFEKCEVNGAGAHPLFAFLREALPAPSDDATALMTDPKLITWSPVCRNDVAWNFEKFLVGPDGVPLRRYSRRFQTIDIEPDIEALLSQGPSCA
Chain of Phospholipid hydroperoxide glutathione peroxidase GPX4 (Homo sapiens) (P36969 whole entry, looked up): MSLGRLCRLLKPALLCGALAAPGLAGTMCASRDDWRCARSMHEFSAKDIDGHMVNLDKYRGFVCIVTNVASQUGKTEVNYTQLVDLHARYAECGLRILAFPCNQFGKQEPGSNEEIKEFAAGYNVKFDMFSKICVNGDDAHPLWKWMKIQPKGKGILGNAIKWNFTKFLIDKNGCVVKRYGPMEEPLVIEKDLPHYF

CCc1c(C(=O)C(N)=O)c2c(OCC(=O)OC)cccc2n1Cc1ccccc1
inactive: Potency [1] | Potency [2] | Potency [3] | Potency [4] | outcome [5] | outcome [6]

C=CC(C)(C)c1[nH]c2cccc3c2c1C[C@@H]1[C@@H]3[C@@H](OC(C)=O)[C@H](C)CN1C
inactive: Potency [1] | Potency [2] | Potency [3] | Potency [4] | outcome [5] | outcome [6]

C[C@]12CC[C@@H](O)C[C@H]1CC[C@@H]1[C@@H]2CC[C@]2(C)C(=O)CC[C@@H]12
inactive: Potency [1] | Potency [2] | Potency [3] | Potency [4] | outcome [5] | outcome [6]

O=C1C[C@@H]2OCC=C3CN4CC[C@]56c7ccccc7N1[C@H]5[C@H]2[C@H]3C[C@H]46
inactive: Potency [1] | Potency [2] | Potency [3] | Potency [4] | outcome [5] | outcome [6]

CC1=C2C(=O)C3[C@@H](CC=C4C[C@@H](O)CC[C@@]43C)[C@@H]2CC[C@]12O[C@@H]1C[C@H](C)CN[C@H]1[C@H]2C (stereo partly drawn)
inactive: Potency [1] | Potency [2] | Potency [3] | Potency [4] | outcome [5] | outcome [6]

C=C(CO)C(=O)O[C@H]1C/C(C)=C/CC/C(CO)=C/[C@H]2OC(=O)C(=C)[C@H]12
inactive: Potency [1] | Potency [2] | Potency [3] | Potency [4] | outcome [5] | outcome [6]

Cc1cc(C(=O)CN2CCCC2)c(C)n1-c1ccc(F)cc1
inactive: Potency [1] | Potency [2] | Potency [3] | Potency [4] | outcome [5] | outcome [6]

CC(=O)OC12C(O)C(C)C3(O)C4C=C(C)C(=O)C4CC(CO)=CC3C1C2(C)C (stereo not drawn)
inactive: Potency [1] | Potency [2] | Potency [3] | Potency [4] | outcome [5] | outcome [6]

COC1CC(O[C@H]2CC[C@@]3(C)C(=CCC4C3C(O)[C@@H](O)[C@]3(C)[C@@H](C(C)=O)CC[C@]43O)C2)OC(C)C1OC1CC(OC)C(OC2OC(C)C(O)C(O)C2O)C(C)O1 (stereo partly drawn)
inactive: Potency [1] | Potency [2] | outcome [3] inactive [at 11.6 µM] | activity change, negative = thiol reactive [4] 105% [at 11.5 µM] | activity, negative = inhibition [5] 4.68% [at 11.6 µM] | redox activity (% of DA3003) [6] 8.26% [at 11.5 µM]

C=CC(C)(O)CC/C=C(\C)C(=O)O[C@H]1[C@H](O)[C@@H](CO)O[C@@H](OC(=O)[C@]23CCC(C)(C)CC2C2=CCC4[C@@]5(C)CC[C@H](O[C@@H]6O[C@H](CO[C@@H]7OC[C@H](O)[C@H](O)[C@H]7O[C@@H]7OC[C@@H](O)[C@H](O)[C@H]7O)[C@@H](O)[C@H](O)[C@H]6O)C(C)(C)C5CC[C@@]4(C)[C@]2(C)CC3)[C@@H]1OC1OC(C)C(O[C@@H]2OC[C@@H](O)[C@H](O[C@@H]3OC[C@@H](O)[C@H](O)[C@H]3O)[C@H]2O)C(O)C1O (stereo partly drawn)
inactive: outcome [1] inactive [at 9.52 µM] | activity change, negative = inhibition [2] 0.212% [at 9.73 µM] | outcome [3] inactive [at 11.6 µM] | activity change, negative = thiol reactive [4] 28.2% [at 11.5 µM] | activity, negative = inhibition [5] 1.73% [at 11.6 µM] | redox activity (% of DA3003) [6] -6.27% [at 11.5 µM]

CC12CCC3C(CCC4(O)CC(O)CCC34C=O)C1(O)CCC2C1=CC(=O)OC1 (stereo not drawn)
inactive: Potency [1] | Potency [2] | Potency [3] | Potency [4] | outcome [5] | outcome [6]

O=C(N1CCOCC1)N1CCN(c2ccc(Cl)cc2)CC1
inactive: Potency [1] | Potency [2] | Potency [3] | Potency [4] | outcome [5] | outcome [6]

CCC(C)(OC(C)=O)C(=O)O[C@H]1[C@H](OC(C)=O)C[C@@H]2[C@@](C)([C@@H]3C[C@H]4C=CO[C@H]4O3)[C@H](C)C[C@H](OC(C)=O)[C@@]2(COC(C)=O)[C@@]12CO2 (stereo partly drawn)
inactive: Potency [1] | Potency [2] | Potency [3] | Potency [4] | outcome [5] | outcome [6]
